Hits are enriched below; roughly 21% of the tested compounds scored in any of these assays.
IL1B secr inh: qHTS for Inhibitors of Inflammasome Signaling: IL-1-beta AlphaLISA Primary Screen | AID 743279, 2014 | THP-1 LPS/ATP IL-1B secretion, AlphaLISA, 16 h; stronger effect = lower value | hit rate 4.7% among 360,000 | activity change, % at 57.5 µM; in the data active = activity change below about -50%; inconclusive = mostly about -30% to -49%; also: % is scaled to controls: 0 for no effect and ±100 for the full control effect
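Secreted IL-1B measured by AlphaLISA bead assay after 16 h compound exposure of THP-1 cells; compounds (final up to 57.5 uM) added 1 h before LPS (250 ng/mL) and ATP (1.25 mM) stimulation; lower signal means less secretion.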
DRD3 antagonist: qHTS of D3 Dopamine Receptor Antagonist: qHTS; D(3) dopamine receptor (Homo sapiens), P35462; D3R cells, DiscoveRx beta-arrestin luminescence, antagonist mode; stronger effect = lower value; max response, negative = inhibition, %; hit rate 2.5% among 360,000; in the data active = max response below about -50%; inconclusive = no clear call, values can overlap the other calls; also: % is scaled to controls: 0 for no effect and ±100 for the full control effect
Target sequence (P35462 whole entry, looked up): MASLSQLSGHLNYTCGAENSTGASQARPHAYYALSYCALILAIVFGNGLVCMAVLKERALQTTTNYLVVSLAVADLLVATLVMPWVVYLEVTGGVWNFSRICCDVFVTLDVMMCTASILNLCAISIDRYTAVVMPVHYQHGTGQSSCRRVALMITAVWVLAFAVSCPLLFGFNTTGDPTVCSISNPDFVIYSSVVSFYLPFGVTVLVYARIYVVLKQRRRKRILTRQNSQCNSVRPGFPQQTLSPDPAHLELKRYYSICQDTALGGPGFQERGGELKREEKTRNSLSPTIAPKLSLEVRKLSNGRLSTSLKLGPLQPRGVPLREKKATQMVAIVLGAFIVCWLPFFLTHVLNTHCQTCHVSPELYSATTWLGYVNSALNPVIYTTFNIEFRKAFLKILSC
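Cells plated overnight at 1500 cells/well, then exposed to library compounds with dopamine controls for 90 minutes at 37 degrees C. DiscoveRx reagent added for 30–60 minutes at room temperature; luminescence read, quantitative HTS format.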
TDP1 cell CPT: qHTS for Inhibitors of human tyrosyl-DNA phosphodiesterase 1 (TDP1): qHTS in cells in presence of CPT | Potency, µM (top dose mostly 46.2 µM), for inactives: at the top dose activity change, negative = growth inhibition, hits mostly inhibitors | chicken DT40 Tdp1-/-;hTDP1 cells + 20 nM CPT, ATP luminescence, 48 h | hit rate 12% among 420,000; also: potency is read from the fitted curve at half-maximal effect; % is scaled to controls: 0 for no effect and ±100 for the full control effect; nearly all actives have a fitted effect of over 55% in size
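Cell growth measured by CellTiter-Glo luminescence after a minimum 48 h, 37 C compound exposure with 20 nM CPT in Tdp1-knockout DT40 cells stably expressing hTDP1, seeded 400/well; qHTS titration format.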
DRD3 agonist: qHTS of D3 Dopamine Receptor Agonist: qHTS; D(3) dopamine receptor (Homo sapiens), P35462; D3R DiscoveRx beta-arrestin cells, luminescence, 90 min; max activation, %; hit rate 0.58% among 410,000; AID 652048, 2013; in the data active = max activation above about 30%; also: 0% is about no effect
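Cells at 1500/well, incubated overnight, then treated with pinned compounds (dopamine as control) for 90 min at 37 degrees C. DiscoveRx reagent added for 30 - 60 minutes at room temperature; luminescence read.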
TDP1 cell noCPT: qHTS for Inhibitors of human tyrosyl-DNA phosphodiesterase 1 (TDP1): qHTS in cells in absence of CPT; DT40 Tdp1-/- hTDP1 cells, no CPT, ATP luminescence, 48 h; Potency, µM (doses to about 46.2 µM), inactives show at the top dose activity change, negative = growth inhibition, usual class: inhibitors; hit rate 15% among 420,000; AID 686978, 2013; also: potency is read from the fitted curve at half-maximal effect; % is scaled to controls: 0 for no effect and ±100 for the full control effect; nearly all actives have a fitted effect of over 55% in size
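Growth of hTDP1-complemented DT40 Tdp1-knockout cells is measured by ATP luminescence after at least 48 hr compound exposure at 37 °C, with DMSO substituting for the 20 nM CPT used in the parallel screen.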
ClpP mod: qHTS Assay for Activators of ClpP; ATP-dependent Clp protease proteolytic subunit (Bacillus subtilis (strain 168)), P80244; purified B. subtilis ClpP, FRET peptide cleavage, 20 min; Potency, µM (series often up to 57.5 µM), inactives show at the highest dose activity change, negative = active; hit rate 1.9% among 340,000; AID 651965, 2013; active = well fitted falling curve with a large enough effect; inconclusive = small, poorly fitted or top-dose-only effect; inactive = no such curve, though single readings can be large or run the other way; also: potency is read from the fitted curve at half-maximal effect; the source files actives as falling curves though it sought activators and does not explain the sign; nearly all actives have a fitted effect of over 65% in size
Target sequence (P80244 whole entry, looked up): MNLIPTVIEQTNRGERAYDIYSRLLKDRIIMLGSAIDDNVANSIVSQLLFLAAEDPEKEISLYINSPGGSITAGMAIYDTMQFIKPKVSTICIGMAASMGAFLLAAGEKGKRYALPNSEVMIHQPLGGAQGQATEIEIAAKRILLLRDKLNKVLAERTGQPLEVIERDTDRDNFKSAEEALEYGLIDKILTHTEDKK
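Purified B. subtilis ClpP, 10 microg/mL final in Tris/HCl pH8 with KCl, BSA, glycerol and Tween-20, cleaved an Abz/nitrotyrosine-quenched decapeptide. Fluorescence (ex 320, em 430) was read at 0 and 20 min at room temperature. Delta was normalized to 5.8 microM ADEP and DMSO/no-enzyme controls.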
* marks the source's active call; other numbers are inactive results; ? = inconclusive; nt = not tested or not shown; [ ] = remark or other dose. Unless noted, calls follow the shape of the dose curve; as a rule, active = well fitted inhibition curve with a large enough effect; inconclusive = small, poorly fitted or top-dose-only effect; inactive = flat fitted curve, though single readings scatter.

SMILES	IL1B secr inh	DRD3 antagonist	TDP1 cell CPT	DRD3 agonist	TDP1 cell noCPT	ClpP mod
Cc1ccccc1NC(=O)Nc1csc2c1CCCC2	nt	nt	?	-23	?	0%
Cc1ccc(Nc2ncnc3sccc23)c(C)c1	-15	-5	-21%	5	?	nt
CCC1CCCCN1C(=O)CSc1nc(N)cc(N)n1 (stereo unspecified)	19	-7	-14%	-1	-25%	-2%
COc1ccc2[nH]c(=O)c(CNc3ccc(C)cc3C)cc2c1	-13	-14	5.8µM*	-9	21µM*	nt
O=C1N(CN2CCN(c3cccc(Cl)c3)CC2)c2ccccc2C12OCCCO2	4	-83*	-27%	-30	-3%	0%
CCc1nn(C(C)C(=O)NCCN2CCCCCC2)c(=O)c2cc3occc3n12 (stereo unspecified)	18	-14	5%	-18	18%	-4%
CCCN(CC(=O)Nc1ccc(NC(C)=O)cc1)CC(=O)Nc1ccc(F)c(F)c1F	12	2	-24%	1	?	nt
CN1/C(=C\C(=S)NC(=O)c2ccccc2Cl)C(C)(C)c2ccccc21	-54*	-17	7.3µM*	-5	4.6µM*	-3%
Cc1cccc(NC(=O)c2oc3ccccc3c2NC(=O)Cc2coc3cc(C)cc(C)c23)c1	nt	nt	?	1	?	-2%
Cc1ccccc1CN1CCN(C(=O)c2ccc(F)cc2)CC1	?	-21	?	-14	-10%	1%
CCN(Cc1ccccc1)C(=O)COC(=O)c1c(C)nsc1NC	30	7	15µM*	7	21µM*	-1%
COc1ccc(/C=C(\NC(=O)c2cccs2)C(=O)NN)cc1OC	-4	-16	11%	-3	1%	0%
CC1=CC(=O)C(C(C)C)=C/C1=N\OC(=O)c1cccc2nc(C)oc12	1	?	?	-14	21µM*	-1%
CC(C)(C)OC(=O)[C@H](Cc1ccccc1)NC(=O)c1nc[nH]c1C(=O)NCC(=O)OCc1ccccc1	-5	5	?	-10	-71%	1%
Cc1ccc(C2=Nc3ccc(Br)cc3C(c3ccncc3)=NN2)cc1	-149*	5	?	2	-28%	nt
CC(C)C1=CC(=Nc2ccc(S(N)(=O)=O)cc2)C=C(C(C)C)C1=O	-57*	2	16µM*	9	23µM*	1%
COc1ccc(C(=O)N(Cc2cc(OC)c(OC)c(OC)c2)C2CCS(=O)(=O)C2)cc1Cl (stereo unspecified)	nt	nt	-11%	-5	-13%	0%
Cc1cc(C(=O)NC2CCCc3c2cnn3-c2cccc(C)c2C)n(C)n1 (stereo unspecified)	14	13	0.15µM*	4	0.21µM*	0%
Cc1ccc(-c2cc(C(=O)OCC(=O)Nc3ncc(C(F)(F)F)cc3Cl)c3ccccc3n2)cc1	28	4	15µM*	0	?	?
COc1ccc(COC(=O)c2[nH]c3c(c2C)C(=O)CC(c2ccc(OC)c(OC)c2)C3)cc1 (stereo unspecified)	nt	nt	9.2µM*	1	6.5µM*	-13%
O=C(c1ccccc1)c1ccc(Cn2cc(CCCO)nn2)cc1	39	-21	8.2µM*	5	5.8µM*	0%
COc1ccccc1C(=O)N[C@@H]1c2ccccc2C2(CCN(Cc3c(O)cccc3OC)CC2)[C@H]1O	nt	nt	-8%[9.04 µM]	nt	18µM*	nt
COCCCNC(=O)C[C@@H]1C[C@@]2(C(=O)OC)CCCCC=C2N(Cc2ccccc2)C1=O	-3	-12	-3%	-4	-10%	-3%
COCCN(C)C(=O)c1cnn(-c2nccc(-c3cc(OC)ccc3OC)n2)c1C	nt	nt	0%[9.04 µM]	nt	-17%	nt
CCc1ccc(Sc2cc(C(=O)NCc3cccc(OC)c3)c3ccccc3n2)cc1	nt	nt	16µM*	1	?	?
SMILES	IL1B secr inh	DRD3 antagonist	TDP1 cell CPT	DRD3 agonist	TDP1 cell noCPT	ClpP mod
O/N=C(/C[n+]1cccc(Br)c1)c1ccc2ccccc2c1	nt	nt	?	nt	13µM*	-2%
O=C(Cc1ccc(Cl)cc1Cl)NC1CCCCCC1	-24	-28	-27%	-17	?	nt
O=S(=O)(Nc1nnc(C2CC2)s1)c1ccccc1	17	4	5%	-4	-22%	1%
COc1ccc(NC(=O)CSc2nc3ccccc3c(=O)n2CCCN2CCC(C)CC2)c(OC)c1	-62*	-20	-8%	-15	?	nt
Cc1cc(C(=O)Nc2ccccc2-c2nc(CNC(=O)c3ccccc3Cl)c(C)o2)c(C)o1	nt	nt	19%	nt	-6%	nt
CC(=O)c1ccc(NC(=O)C(C)Oc2ccc(N(C)S(=O)(=O)c3ccc(C)cc3)cc2)cc1 (stereo unspecified)	-18	-4	?	1	?	-1%
Cc1ccc(NC(=O)Cn2c(=O)n(Cc3nc(C)no3)c(=O)c3cc4c(cc32)OCO4)c(C)c1	nt	nt	-12%	5	-15%	22µM*
COc1ccc(C2C3C=CCC(c4cccc(-c5ccc(C)cc5)c4)C3C(=O)N2Cc2ccccc2)cc1Cl (stereo unspecified)	8	0	23µM*	5	13µM*	-4%
CCOC(=O)C(CCc1ccccn1)c1ccccc1 (stereo unspecified)	-1	-24	?	-10	?	7.9µM*
CC(=O)c1ccc(NC(=O)/C(Cl)=C/c2ccccc2)cc1	-62*	2	5%	1	0%	nt
Cc1nnsc1C(=O)NC1CCCc2c1cnn2-c1cc(F)cc(F)c1 (stereo unspecified)	15	4	-2%	3	-15%	-5%
Cc1ccccc1C(=O)N(Cc1cccs1)C1CCS(=O)(=O)C1 (stereo unspecified)	-5	4	-3%	21	-2%	1%
CC(=O)N1c2ccc(S(=O)(=O)NCc3ccc(Cl)cc3)cc2CC1C (stereo unspecified)	nt	nt	?	-13	23µM*	-2%
Cc1cccc(OCC(=O)N(Cc2nnc(-c3ccccc3Cl)o2)C2CC2)c1	-2	0	16µM*	-3	?	1%
COc1ccc(S(=O)(=O)NCC2CCCN(Cc3ccccc3Cl)C2)cc1 (stereo unspecified)	-14	-52*	?	-15	-25%	-2%
CN1CCc2c(sc3nc(SCC(=O)NCc4ccco4)n(-c4ccccc4)c(=O)c23)C1	-6	1	?	0	?	4%
